Source: PubChem
Sampled rows, rich in hits. Any-hit rate of the full collection: about 19%.
DT40 TDP1 CPT: DT40-hTDP1 cell growth loss with CPT; chicken DT40 Tdp1-/-;hTDP1 cells + 20 nM CPT, ATP luminescence, 48 h; 420,000 compounds, 12% hits; Potency, µM (doses to about 46.2 µM), without a hit: at the highest dose activity change, negative = growth inhibition, most hits filed as inhibitors; further: potency means the concentration at half of the fitted maximal effect; nearly all actives have a fitted effect of over 55% in size
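Chicken DT40 Tdp1-/- cells complemented with human TDP1, 400 cells/well, exposed to compounds plus 20 nM camptothecin for at least 48 h at 37 C; viability read as ATP content by CellTiter-Glo luminescence.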
IL1B secr inh: blocks inflammasome-driven IL-1 beta release; THP-1 LPS/ATP IL-1B secretion, AlphaLISA, 16 h; hits give low values; activity change, % at 57.5 µM; 360,000 compounds, 4.7% hits; in the data active means activity change below about -50%; inconclusive means mostly about -30% to -49%
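THP-1 cells pretreated 1 hr with compounds (up to 57.5 uM final), then stimulated with LPS (250 ng/mL final) plus ATP (1.25 mM final); secreted IL-1B measured by AlphaLISA after 16 hr, decreased signal indicating inhibition.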
ELG1 repair inh: blocks ELG1-dependent DNA repair in HEK293T cells. HEK293T ELG1-luciferase reporter, luminescence, 16 h; DNA damage induced by 5-fluorouridine. Potency, µM (doses to about 46.1 µM), inactives show at the top dose activity change, negative = inhibition, hits mostly inhibitors. 330,000 compounds, 2.3% hits; further: potency means the concentration at half of the fitted maximal effect; nearly all actives have a fitted effect of over 55% in size
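DMSO vehicle served as the neutral condition. Each well held 2,000 cells given 5-fluorouridine plus compound; after 16 hr at 37 °C/5% CO2, ONE-Glo was added and luciferase measured 30 min later.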
HT1080 IDH1KD tx: HT-1080 IDH1 knockdown cell toxicity (counter line). HT-1080 IDH1 knockdown viability, ATP luminescence, 48 h. Potency, µM (doses to about 46.1 µM), for the others: at the top dose activity, negative = toxicity, most hits filed as cytotoxic. 360,000 compounds, 2% hits. AID 686971;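 further: potency means the concentration at half of the fitted maximal effect; 0% = DMSO wells and -100% = cell-free medium wells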
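Using the IDH1-knockdown HT-1080 line run in the same batch and compound series as the NT line, viability after 48 h at 37 °C was determined by CellTiter-Glo luminescence and expressed as % activity.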
HT1080NT lethal: kills 2HG-producing HT-1080-NT fibrosarcoma cells. HT-1080-NT fibrosarcoma viability, CellTiter-Glo ATP luminescence, 48 h. Potency, µM (series often up to 46.1 µM), for the others: at the top dose activity, negative = less viability, actives largely listed as cytotoxic. 360,000 compounds, 1.6% hits;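 further: NT is the 2HG producing partner of a matched IDH1 knockdown line; potency means the concentration at half of the fitted maximal effect; 0% = DMSO-treated cells and -100% = media-only wells without cells; nearly all actives have a fitted effect of over 55% in size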
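Viability by CellTiter-Glo luminescence after 48 h compound exposure at 37C of HT-1080-NT cells (750/well, RPMI, 5% FBS). % activity scaled between DMSO wells and medium-only wells, then curve-fitted and categorized by curve class.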
TDP1 cell noCPT: qHTS for Inhibitors of human tyrosyl-DNA phosphodiesterase 1 (TDP1): qHTS in cells in absence of CPT; AID 686978, 2013; 420,000 compounds, 15% hits; Potency, µM (doses to about 46.2 µM), for the others: at the highest dose activity change, negative = growth inhibition, most hits filed as inhibitors; DT40 Tdp1-/- hTDP1 cells, no CPT, ATP luminescence, 48 h; further: potency means the concentration at half of the fitted maximal effect; nearly all actives have a fitted effect of over 55% in size
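A cellular qHTS used chicken DT40 cells lacking endogenous Tdp1 but carrying stably transfected human TDP1. Compounds were applied without camptothecin, and cell growth kinetics were judged by ATP-dependent luminescence after ≥48 hr.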
* marks the source's active call; other numbers are inactive results; ? = inconclusive; . = not tested or not shown; [ ] = another dose, or the depositor's remark. Unless noted, the call rests on the fitted dose curve; in most records, active means well fitted curve in the direction sought with a large enough effect; inconclusive means small, poorly fitted or top-dose-only effect, or another doubt; inactive means no such curve, though single readings can be large; an effect the other way counts as inactive or inconclusive. Unless noted, on the % scale 0 is the no-effect control and ±100 the full control effect.

SMILES	DT40 TDP1 CPT	IL1B secr inh	ELG1 repair inh	HT1080 IDH1KD tx	HT1080NT lethal	TDP1 cell noCPT
CCOC(=O)[C@]12Cc3cc(C)ccc3[C@H]1N(C)C(=O)c1cc(OC)ccc12	20.6µM*	-116.2*	.	16.4µM*	?	23.1µM*
COc1ccc(S(=O)(=O)N(C)C[C@H]2Oc3c(NC(=O)NC4CCCCC4)cccc3C(=O)N([C@H](C)CO)C[C@@H]2C)cc1	?	-55.3*	?	-13.0%	-2.7%	?
COc1ccc(-n2c(/C=C3\C(=O)Nc4ccccc43)nc3ccccc3c2=O)cc1	?	-22.2	17.3%	0.5%	12.3%	?
Cc1[nH]n(-c2ccccc2)c(=O)c1C(C[N+](=O)[O-])c1ccccc1Cl (centres undefined)	20.6µM*	13.9	-1.2%	-6.4%	-8.9%	29.1µM*
CN(Cc1cccc(-c2ccncc2)c1)C(=O)Oc1ccc([N+](=O)[O-])cc1	20.6µM*	-26.1	.	?	?	16.4µM*
COC(=O)C1=C(c2ccccc2)C[C@@H]2CC[C@H]1N2C(=O)NC1CCCCC1	?	10.4	.	-6.6%	19.7%	?
Cc1cc(C)cc(Oc2nc3ccccn3c(=O)c2/C=C(\C#N)c2nc3ccccc3s2)c1	?	.	.	.	.	9.2µM*
CCCCCCn1c(=O)c(C(=O)Nc2cnccn2)c(O)c2ccccc21	0.82µM*	0.0	?	?	-20.8%	0.581µM*
C[C@H](CO)N1C[C@H](C)[C@@H](CN(C)C(=O)Oc2ccccc2)OCc2cnnn2CCCC1=O	8.0%	19.2	.	-2.2%	14.3%	-3.8%
COC(=O)C1=C(c2ccc(OC(F)(F)F)cc2)C[C@@H]2CC[C@H]1N2C(=O)N1CCCC1	1.84µM*	-1.3	?	-8.2%	?	1.84µM*
C[C@]12N[C@@H](Cc3ccccc31)c1ccccc12	-1.4%	.	.	.	.	-14.4%
COc1cc(C2C(C#N)=C(N)Oc3cc(O)ccc32)cc(OC)c1OC (centres undefined)	1.03µM*	20.0	?	?	0.562µM*	1.03µM*
COc1cccc(CN(C)C(=O)c2cccc(S(=O)(=O)N3CCN(c4ccccc4)CC3)c2)c1	11.6µM*	-14.3	.	-20.8%	-13.8%	7.31µM*
C[N+]1(C)CCCCC1COC(=O)C(O)(c1ccccc1)c1ccccc1 (centres undefined)	-3.4%	.	.	.	.	-1.7%
CC(C)C[C@H](NP(=O)(O)O[C@@H]1O[C@@H](C)[C@H](O)[C@@H](O)[C@H]1O)C(=O)N[C@@H](Cc1c[nH]c2ccccc12)C(=O)O	-0.3%	-2.3	20.3%	6.5%	18.5%	-1.0%
CN(C)P(=NC(=S)c1cccn1C)(N(C)C)N(C)C	8.2µM*	2.7	.	-25.7%	?	4.11µM*
NS(=O)(=O)c1ccc(-c2ccc(C=C3C(=O)NC(=O)NC3=O)o2)cc1	-25.5%	39.1	18.7%	9.4%	13.1%	-1.4%
ClCCN(CCCl)c1ccc(-n2cnc3c(Cl)ncnc32)cc1	6.51µM*	-96.0*	.	23.1µM*	?	6.51µM*
COc1ccc(C2C(C(=O)N3CCC4(CC3)OCCO4)c3cc(OC)c(OC)cc3C(=O)N2C)cc1 (centres undefined)	0.7%	-0.6	0.0%	17.5%	14.7%	-9.2%
CNCCc1ccc(OC)c(OC)c1	-27.5%	-19.3	4.6%	0.0%	-5.9%	-18.3%
O=C1CCN(C(=O)CCCn2c(=O)oc3ccccc32)CC1	19.9%	17.4	15.1%	5.7%	3.2%	-4.9%
COC(=O)C1=C(c2ccc(F)cc2OCc2ccccc2)C[C@@H]2CC[C@H]1N2C(=O)NC1CCN(Cc2ccccc2)CC1	8.2µM*	?	-29.5%	-23.5%	-23.4%	23.1µM*
O=c1c2ccccc2nc(-c2ccccc2Cl)n1-c1ccc(O)cc1	-10.5%	43.8	-9.5%	?	?	?
CCCC[N+]12C3CC(C(CC)[C@H]1O)[C@@H]1C(O)C4(C[C@@H]12)c1ccccc1N(C)C34 (some centres undefined)	?	.	.	.	.	-10.5%[9.04 µM]
C[C@H](CO)N1C[C@H](C)[C@@H](CN(C)Cc2ccc(Cl)c(Cl)c2)Oc2c(NC(=O)c3ccncc3)cccc2C1=O	20.6µM*	-5.1	?	0.5%	?	?
SMILES	DT40 TDP1 CPT	IL1B secr inh	ELG1 repair inh	HT1080 IDH1KD tx	HT1080NT lethal	TDP1 cell noCPT
Oc1ccc2c3c1OC1c4oc5ccccc5c4C[C@@]4(O)[C@@H](C2)N(CC2CC2)CC[C@]314 (some centres undefined)	-25.3%	-50.1*	1.4%	?	?	?
CCOC(=O)c1c(C)n(Cc2ccc3c(c2)OCO3)c2ccc(O)cc12	?	44.7	?	?	-16.7%	?
O=C(N/N=C/C1C(=O)NC(=S)N(c2ccccc2)C1=O)c1cc(Br)c(O)c(Br)c1 (centres undefined)	16.4µM*	31.3	11.0%	-0.3%	-13.9%	?
CC1=C(C)[N+](=O)C2CCCCC2N1[O-] (centres undefined)	?	-8.7	1.3%	3.7%	3.6%	4.7%
CC(C)CC1(CCc2ccccc2)C(=O)NC(=O)NC1=O	4.6%	19.9	.	-0.3%	-0.8%	-8.4%
N#CC1c2ccccc2-n2nncc2CN1C(=O)CCc1ccccc1 (centres undefined)	14.6µM*	-4.4	.	1.5%	3.9%	10.3µM*
c1cc(CN2CC3(CCNCC3)C2)ccn1	-12.6%	.	.	.	.	-16.3%
CCCCS(=O)(=O)N1CCN(C(=N)N[N+](=O)[O-])CC1	-2.2%	8.7	0.0%	2.5%	19.3%	-14.1%
CCC(C)C(=O)OC1C(O)C2C(CN3CC(C)CCC3[C@]2(C)O)C2C[C@]34O[C@@]5(O)C(OC(=O)C(C)(O)CC)CCC3(C)C5C(OC(C)=O)C(OC(C)=O)C4[C@@]21O (some centres undefined)	0.8%	.	.	.	.	4.3%
[O]=[Sb]([OH])([OH])[c]1ccccc1	3.5%	.	.	.	.	-6.5%
COc1ccc2c(C)c(CCC(=O)N3C[C@H]4C[C@@H](C3)c3cccc(=O)n3C4)c(=O)oc2c1	-1.7%	-2.8	26.0%	1.4%	0.6%	-21.9%
O=C1c2cccc3cc([N+](=O)[O-])cc(c23)C(=O)N1c1ccccc1O	20.6µM*	18.1	-3.9%	3.3%	-4.5%	16.4µM*
O=C1NC(=O)C(=Cc2ccsc2)C(=O)N1	4.6%	-4.3	-0.3%	3.9%	3.5%	2.1%
CCOC(=O)[C@]12Cc3cc(OC)ccc3[C@H]1N(C)C(=O)c1ccccc12	-26.7%	?	.	13.8%	8.6%	?
O=C(c1ccc(Cl)cc1)C1CCCN(Cc2ccc3ncccc3c2)C1 (centres undefined)	14.6µM*	-11.3	?	-27.8%	-23.1%	16.4µM*
O=C1NCN(c2ccccc2)C12CCN(C(c1nnnn1C1CCCCC1)C1CC1)CC2 (centres undefined)	?	-16.4	.	-26.6%	?	?
CC(C)(C)C(=O)C(Oc1ccc(Cl)cc1)n1cncn1 (centres undefined)	14.2%	-6.5	.	.	.	-26.9%
